# The whole screen tested about 290,000 compounds, of which about 2,700 (0.93%) were called active. The sample as a whole holds a higher share of actives than the screen did. Values without a mark were called inactive.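 Rule for the calls: active = inhibition above the screen-wide mean plus 3 SD, computed separately per campaign (cut at about 16% in these data); inactive = the rest.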
# System: Heat shock protein HSP 90 (rabbit reticulocyte lysate; luciferase refolding)
# Experiment: inhibitors of HSP90 chaperone activity – cell lysate, luminescence, primary screen (AID 1789);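 note: 0% = DMSO wells and 100% = 60 µM geldanamycin wells; inhibitors lower the luminescence because luciferase stays unfolded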
# Conditions: 3 h, at 5.6 µM, hits give high values
row,SMILES,inhibition
1,Cc1ccc2c(N)c(C(=O)c3ccccc3)sc2n1,1.67%
2,Cc1ccc(/C=N/NC(=S)NC2CCCCC2)o1,-0.34%
3,COc1ccc(-n2nc(C(=O)NCC(=O)Nc3cccc(C)n3)c3ccccc3c2=O)cc1,0.84%
4,CCOC(=O)c1cc(Sc2ccccc2N)cc(C(=O)OCC)n1,7.9%
5,Cc1ccc(S(=O)(=O)NCC(=O)N2CCOCCOCCOCCOCC2)cc1,-3.1%
6,C=CCc1cc(S(=O)(=O)c2ccc(O)c(CC=C)c2)ccc1O,-0.52%
7,COc1ccc(CC(=O)N/N=C(\C)c2ccccn2)cc1,2.53%
8,CC(=O)c1ccc(N2CCN(C(=O)CCc3ccccc3)CC2)cc1,-1.79%
9,O=C(CSC(=S)N1CCOCC1)c1ccccc1,34.1% (active)
10,O=[N+]([O-])c1ccc(N=Cc2c(O)ccc3ccccc23)cc1,2.1%
11,CCCS(=O)(=O)N1CCCC(C(=O)NCc2ccco2)C1 (centres undefined),-2%
12,Cn1ncc2c(NNC(=O)Cc3cccc4ccccc34)ncnc21,5.78%
13,O=c1c2ccccc2ncn1/N=C/c1ccccc1,16.4% (active)
14,O=C(CN1CCN(c2ccccn2)CC1)N1CCc2ccccc21,2.52%
15,Clc1ccc(-c2cc(-c3ccccn3)on2)c(Cl)c1,38.6% (active)
16,CC(NC(=O)c1ccco1)c1ccc2c(c1)OCO2 (centres undefined),-2.76%
17,COc1ccc(C(=O)Nc2ccccc2C(=O)N/N=C/c2ccc(O)c(OC)c2)cc1,89% (active)
18,CCc1c(C)sc(NC(=O)/C=C/c2ccc3c(c2)OCO3)c1C(=O)OC,-8.23%
19,CCN(CC)CCN1C(=O)C(=O)/C(=C(/O)c2ccccc2)C1c1ccccc1F (centres undefined),1.61%
20,CCOc1ccc(NC(=O)[C@H](C)NC(=O)C2CC(=O)N(c3ccc(OC)cc3)C2)cc1 (some centres undefined),2.77%
21,O=C(Cc1ccccc1)N1CCN(S(=O)(=O)c2ccc([N+](=O)[O-])cc2)CC1,20% (active)
22,CCOC(=O)c1ccccc1NS(=O)(=O)c1c(C)nc2sccn2c1=O,-1.63%
23,O=C(O)c1ccc(N/N=C/c2ccc3ncccc3c2)cc1,16.2% (active)
24,O=S(=O)(Nc1ccccc1Cl)c1cccc2nsnc12,-0.91%
25,O=c1oc2ccccc2cc1-c1csc(Nc2ccc(O)cc2)n1,-2.38%
26,CC1(c2cccc([N+](=O)[O-])c2)CC(C)(C)N(C(=O)c2ccccc2)c2ccccc21 (centres undefined),2.72%
27,Cc1ccc(-n2cc3ccc([N+](=O)[O-])cc3n2)cc1,9.46%
28,C/C(=N/NC(=O)c1ccc(Br)o1)c1ccc(C)o1,1.47%
29,Nc1cc(N2CCCCCC2)c2nonc2c1[N+](=O)[O-],0.32%

# Reference: PubChem BioAssay AID1789 (The Scripps Research Institute Molecular Screening Center, 2009)
